Reference: PubChem BioAssay (NCATS)
Inconclusive results are not listed. The source made the active and inactive calls. Calls come from the whole dose curve; as a rule, active = well fitted curve in the direction sought with a large enough effect; inconclusive = small, poorly fitted or top-dose-only effect, or another doubt; inactive = no such curve, though single readings can be large; an effect the other way counts as inactive or inconclusive.

Key:
[1] = target: Cytochrome P450 3A4 (Homo sapiens) (UniProt P08684); experiment: qHTS for inhibitors of CYP3A4 against the NCATS DSHEA and TCM libraries (AID 1919971); conditions: recombinant CYP3A4 enzyme activity, luminescence qHTS; series mostly up to 34.1 µM;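 note: % is set by controls: 0 for no effect and ±100 for the full control effect; inhibition lowers luminescence from luciferin made by CYP3A4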
Chain of Cytochrome P450 3A4 (Homo sapiens) (P08684 whole entry, looked up): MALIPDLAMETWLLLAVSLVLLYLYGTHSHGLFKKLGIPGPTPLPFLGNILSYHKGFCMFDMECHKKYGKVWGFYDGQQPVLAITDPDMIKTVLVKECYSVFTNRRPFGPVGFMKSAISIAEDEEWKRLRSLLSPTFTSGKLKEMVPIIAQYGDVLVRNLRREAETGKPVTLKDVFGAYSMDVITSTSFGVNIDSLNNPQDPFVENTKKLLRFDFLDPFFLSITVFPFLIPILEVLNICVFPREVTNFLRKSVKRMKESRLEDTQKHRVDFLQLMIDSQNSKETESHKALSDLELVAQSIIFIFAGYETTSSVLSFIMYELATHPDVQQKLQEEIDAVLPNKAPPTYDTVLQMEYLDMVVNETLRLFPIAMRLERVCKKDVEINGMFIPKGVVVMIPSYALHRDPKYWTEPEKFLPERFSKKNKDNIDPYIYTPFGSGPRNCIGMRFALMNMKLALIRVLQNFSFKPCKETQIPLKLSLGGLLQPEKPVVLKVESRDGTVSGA
Procedure, shortened: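 Light output from converted D-luciferin reports remaining CYP activity. Compounds preincubate with enzyme and substrate for 15 min; NADPH regeneration (1x final) runs the reaction for 30-45 min.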

[2] = target: Cytochrome P450 2D6 (Homo sapiens) (UniProt P10635); experiment: qHTS for inhibitors of CYP2D6 against the NCATS DSHEA and TCM libraries (AID 1919972); conditions: CYP2D6 enzymatic inhibition, luminescence qHTS; series mostly up to 34.1 µM; note: % is set by controls: 0 for no effect and ±100 for the full control effect
Chain of Cytochrome P450 2D6 (Homo sapiens) (P10635 whole entry, looked up): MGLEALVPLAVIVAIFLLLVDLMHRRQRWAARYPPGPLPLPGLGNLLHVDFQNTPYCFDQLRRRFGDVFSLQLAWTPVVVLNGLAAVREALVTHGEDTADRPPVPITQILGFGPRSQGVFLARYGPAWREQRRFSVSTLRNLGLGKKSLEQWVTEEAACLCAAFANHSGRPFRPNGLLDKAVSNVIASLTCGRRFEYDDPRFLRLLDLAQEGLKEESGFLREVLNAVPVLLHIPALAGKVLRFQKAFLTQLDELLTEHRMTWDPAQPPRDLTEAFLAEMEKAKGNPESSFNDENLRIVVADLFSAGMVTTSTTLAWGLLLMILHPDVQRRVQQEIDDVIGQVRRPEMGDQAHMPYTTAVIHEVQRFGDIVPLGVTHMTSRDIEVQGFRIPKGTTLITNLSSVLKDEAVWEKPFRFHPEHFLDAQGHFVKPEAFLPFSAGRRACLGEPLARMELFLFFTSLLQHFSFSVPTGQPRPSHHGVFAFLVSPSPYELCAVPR
Procedure, shortened: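 Steps: enzyme plus luciferin substrate dispensed; test substances pinned; 15 min RT; 1x NADPH regenerating solution added, 30–45 min RT protected from light; detection reagent, 30 min RT; luminescence measured. Minus-enzyme wells as background.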

[3] = KB-3-1 P-gp reporter qHTS against the NCATS DSHEA and TCM libraries (AID 1919975); conditions: KB-3-1 parental cells, CellTiter-Glo luminescence viability, 72 h; series mostly up to 26.1 µM; note: 0% is about no effect
Procedure, shortened: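 KB-3-1 parental line, 1536-well qHTS: cells seeded, ~4 h attachment, pintool compound addition, ~72 h at 37C, then CellTiter-Glo, 30 min RT, luminescence. Concentration-response format.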

[4] = target: Cytochrome P450 1A2 (Homo sapiens) (UniProt P05177); experiment: qHTS for inhibitors of CYPIA2 against the NCATS DSHEA and TCM libraries (AID 1919976); conditions: recombinant CYP1A2 enzyme activity, luminescence; series mostly up to 37 µM;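 note: light from luciferin formed by CYP1A2 from a pro-luciferin substrate; % is set by controls: 0 for no effect and ±100 for the full control effect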
Chain of Cytochrome P450 1A2 (Homo sapiens) (P05177 whole entry, looked up): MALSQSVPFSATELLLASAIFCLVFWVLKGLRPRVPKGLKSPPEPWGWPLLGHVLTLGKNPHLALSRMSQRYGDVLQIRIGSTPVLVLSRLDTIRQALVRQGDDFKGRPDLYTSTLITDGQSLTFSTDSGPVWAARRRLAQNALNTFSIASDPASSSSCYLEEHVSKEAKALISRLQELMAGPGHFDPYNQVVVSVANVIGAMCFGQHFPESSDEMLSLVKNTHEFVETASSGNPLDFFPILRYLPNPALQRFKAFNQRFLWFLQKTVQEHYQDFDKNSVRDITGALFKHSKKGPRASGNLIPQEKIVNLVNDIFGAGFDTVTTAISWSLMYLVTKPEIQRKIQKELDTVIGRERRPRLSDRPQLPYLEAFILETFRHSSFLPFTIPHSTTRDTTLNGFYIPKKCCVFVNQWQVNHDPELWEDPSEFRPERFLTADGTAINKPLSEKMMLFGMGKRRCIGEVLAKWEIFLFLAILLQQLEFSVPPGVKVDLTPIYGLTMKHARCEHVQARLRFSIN
Procedure, shortened: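 In this quantitative HTS, inhibition of recombinant human CYP1A2 was measured as loss of luciferin-derived luminescence. Turnover ran 30-45 min at RT after NADPH regeneration solution was added.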

[5] = qHTS Counterscreen for compound interference against the NCATS DSHEA and TCM libraries (AID 1919978); conditions: firefly luciferase detection reagent interference, luminescence;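 note: compounds preincubated with 1 µM D-luciferin or buffer before detection reagent; % of control where 0% means no effect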
Procedure, shortened: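 Compounds, titrated from 19.5 nM to 39.8 uM final, were pinned onto 1 uM D-luciferin or plain 100 mM potassium phosphate. After 15 min at room temperature, luciferin detection reagent was added for 30 min before the luminescence read.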

[6] = Dual reporter qHTS for agonist of Pregnane X Receptor (hPXR) against the NCATS DSHEA and TCM libraries: Fluorescence readout (AID 1920058); conditions: PXR dual reporter cells; series mostly up to 40 µM; note: 0% is about no effect
Procedure, shortened: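 Measures viability of the PXR reporter HepG2 line by protease-substrate fluorescence (405/540 nm), taken 1 h after CellTiter-Fluor addition. Substances are tested as concentration series over a ~24 h exposure, with rifampicin as agonist control.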

[7] = target: Nuclear receptor subfamily 1 group I member 2 (Homo sapiens) (UniProt O75469); experiment: Dual reporter qHTS for agonist of Pregnane X Receptor (hPXR) against the NCATS DSHEA and TCM libraries: Luminescence readout (AID 1920059); conditions: hPXR dual reporter cells, luciferase luminescence agonist; series mostly up to 40 µM; note: 0% is about no effect
Chain of Nuclear receptor subfamily 1 group I member 2 (Homo sapiens) (O75469 whole entry, looked up): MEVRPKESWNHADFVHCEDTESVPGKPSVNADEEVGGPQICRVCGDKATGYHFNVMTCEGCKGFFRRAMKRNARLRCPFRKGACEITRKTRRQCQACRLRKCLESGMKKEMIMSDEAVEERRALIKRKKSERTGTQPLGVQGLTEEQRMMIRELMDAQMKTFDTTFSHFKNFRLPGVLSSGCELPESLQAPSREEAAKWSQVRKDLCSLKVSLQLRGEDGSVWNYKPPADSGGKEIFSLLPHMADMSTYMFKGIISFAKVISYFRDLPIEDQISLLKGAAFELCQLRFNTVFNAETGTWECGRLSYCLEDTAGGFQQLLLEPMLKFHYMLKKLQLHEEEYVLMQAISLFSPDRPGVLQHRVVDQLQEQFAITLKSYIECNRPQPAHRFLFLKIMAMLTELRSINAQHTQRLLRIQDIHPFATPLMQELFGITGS
Procedure, shortened: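 hPXR-LucHepG2 cells in phenol red-free DMEM with 5% charcoal-stripped FBS, 2000 cells/well, attached 5 h, then exposed 24 h at 37C to compounds; rifampicin as positive agonist control (2.8 nM–92 uM). Luciferase luminescence read.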

Measured: max response

C[C@]12CC[C@H](O)CC1=CC[C@@H]1[C@@H]2CC[C@]2(C)C(=O)CC[C@@H]12
inactive: [1] | [2] | [3] | [4] | [5] -2.96% | [6] | [7]
